Measurements published in ChEMBL document CHEMBL4513146, “CO-ADD screening of Karazin Kharkiv National University (Ukraine) compounds”.
Measured potencies and affinities stand elsewhere.

How the values were obtained:
Klebsiella pneumoniae = details: Concentration 32 ug.mL-1;; ASSAY_TEST Inhibition of Bacterial Growth; detection method Absorption (OD600); MEDIA CAMHB; plate type 384well; NBS; CORNING #3640; time 18 hr
Candida albicans = details: Concentration 32 ug.mL-1; ASSAY_TEST Inhibition of Fungal Growth; detection method Absorption (OD530)
Cryptococcus neoformans = details: Concentration 32 ug.mL-1; ASSAY_TEST Inhibition of Fungal Growth; detection method Resazurin; Absorption (OD600-OD570); plate type 384well; NBS; CORNING #3640

| Compound | Inhibition (Klebsiella pneumoniae) | Inhibition (Candida albicans) | Inhibition (Cryptococcus neoformans) |
| --- | --- | --- | --- |
| O=C(Cn1nc2c3c4c(sc3ncn2c1=O)CCCC4)N1CCc2ccccc2C1 | 9.79% | 4.18% | -11.61% |
| COc1cccc(-n2ccn3c(SCC(=O)c4ccc(C)cc4)nnc3c2=O)c1 | 10.94% | 3.43% | -10.21% |
| Cc1cc2nn(CC(=O)Nc3ccccc3C)c(=O)n2c(Nc2ccc(F)c(C)c2)n1 | 13.6% | 21.67% | -6.31% |
| O=c1n(Cc2nc(-c3ccc(Br)cc3)no2)nc2ccc(-c3ccccc3)nn12 | 7.97% | 1.04% | -15.1% |
| CCOC(=O)c1ccc(NC(=O)Cn2nc3c4cc(-c5ccc(Cl)cc5)nn4ccn3c2=O)cc1 | 8.16% | 4.56% | -16.17% |
| Cc1cc(C)cc(N(Cc2c(F)cccc2Cl)S(=O)(=O)c2cccn3cnnc23)c1 | 7.41% | 3.71% | -5.6% |
| CCc1nnc2c(S(=O)(=O)N(Cc3cccc(C)c3)c3cccc(Cl)c3)cccn12 | 3.49% | 3.58% | -6.66% |
| COc1ccc(NC(=O)c2ccc3nn(CC(=O)Nc4ccccc4C(F)(F)F)c(=O)n3c2)cc1 | 0.14% | 5.37% | -8.24% |
| CCc1ccccc1Sc1nccn2c(=O)n(CC(=O)Nc3ccc(OC)cc3)nc12 | 0.32% | 4.23% | -13.58% |
| COc1cccc(CN(c2cc(C)cc(C)c2)S(=O)(=O)c2cccn3c(C)nnc23)c1 | -4.31% | 1.08% | -6.64% |
